Experimental data taken from PubChem BioAssay (Tox21).
Results filed as inconclusive are left out. Active and inactive are the calls of the source. Unless noted, calls come from the whole dose curve.

Biological target: Muscarinic acetylcholine receptor M1 (Homo sapiens) (UniProt P11229)
Assay: Cholinergic receptor muscarinic 1 (CHRM1) small molecule agonists, cell-based qHTS assay (AID 1963589); note: nearly all actives have a fitted effect of over 35% in size
Settings: CHRM1-CHO cells, agonist mode, calcium flux fluorescence; series mostly up to 76.8 µM; activation: at the top concentration
Outline: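 CHO cells stably expressing human CHRM1, seeded 18 h at 37 C/5% CO2, dye-loaded 1 h at 37 C, then given compound in agonist mode; intracellular calcium fluorescence read kinetically at 1 s intervals. Fifteen concentrations, three independent runs.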
% is set by controls: 0 for no effect and ±100 for the full control effect.

Sequence of Muscarinic acetylcholine receptor M1 (Homo sapiens) (P11229 whole entry, looked up): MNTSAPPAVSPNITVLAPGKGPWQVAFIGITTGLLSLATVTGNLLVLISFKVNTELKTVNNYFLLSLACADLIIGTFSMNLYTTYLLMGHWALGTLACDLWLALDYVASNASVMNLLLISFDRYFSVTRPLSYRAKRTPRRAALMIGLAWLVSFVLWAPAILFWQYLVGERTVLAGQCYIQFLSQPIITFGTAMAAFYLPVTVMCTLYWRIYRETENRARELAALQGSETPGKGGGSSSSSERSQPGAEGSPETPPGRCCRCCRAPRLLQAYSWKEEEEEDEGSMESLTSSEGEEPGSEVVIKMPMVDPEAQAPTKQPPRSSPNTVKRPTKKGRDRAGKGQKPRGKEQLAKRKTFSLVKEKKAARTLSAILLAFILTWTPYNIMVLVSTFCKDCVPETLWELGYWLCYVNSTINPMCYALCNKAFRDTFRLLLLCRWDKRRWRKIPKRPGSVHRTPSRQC

Row | SMILES | activation
1 | CCCOc1ccc(S(=O)(=O)N2CCN(CC)CC2)cc1-c1nc2c(CC)n(Cc3ccccn3)nc2c(=O)[nH]1 | -0.68% (inactive)
2 | COc1cc(Cl)c(OC)cc1N | 14.6% (inactive)
3 | Oc1ccccc1F | 0.0482% (inactive)
4 | NCCCN1CCOCC1 | 0.228% (inactive)
5 | CC(C)OC(=O)c1ccccc1C(=O)OC(C)C | 0.434% (inactive)
6 | CC1CC(OC(=O)C(O)c2ccccc2)CC(C)(C)N1C (centres undefined) | -0.621% [at 35.3 µM] (inactive)
7 | C=CC(=C)CCCC(C)(C)OC(C)=O | -1.19% (inactive)
8 | CC(=O)N[C@@H](CCC(=O)O)C(=O)O | -0.0205% [at 35.3 µM] (inactive)
9 | CC(=O)OCC(=O)[C@H]1CC[C@H]2[C@@H]3CCC4=CC(=O)CC[C@]4(C)[C@H]3CC[C@]12C | 1.23% [at 35.3 µM] (inactive)
10 | CCOc1ccc2nc(S(N)(=O)=O)sc2c1 | -0.325% [at 35.3 µM] (inactive)
11 | O=C(O)c1ccc2cc(C(=O)O)ccc2c1 | -0.234% (inactive)
12 | OCCc1ccncc1 | -0.329% (inactive)
13 | CN1C(CSCC(F)(F)F)Nc2cc(Cl)c(S(N)(=O)=O)cc2S1(=O)=O (centres undefined) | -0.0147% [at 35.3 µM] (inactive)
14 | O=c1cc(O)c(Cl)c[nH]1 | 0.439% [at 35.3 µM] (inactive)
15 | CN1CCC(=C2c3ccccc3CCc3cccnc32)CC1 | 0.0397% [at 35.3 µM] (inactive)
16 | CCO[C@H](Cc1ccc(OCCc2ccc(OS(C)(=O)=O)cc2)cc1)C(=O)O | -0.149% [at 35.3 µM] (inactive)
17 | CC(CC=O)CCCC(C)(C)O (centres undefined) | -0.622% (inactive)
18 | COc1ccc(/C=N/NC(=O)c2ccncc2)cc1OC | -0.0581% [at 35.3 µM] (inactive)
19 | C=CCOC(=O)COCCC(C)C | -0.149% (inactive)

Row | SMILES | activation
20 | CCOc1ccccc1OCCN[C@H](C)Cc1ccc(OC)c(S(N)(=O)=O)c1 | -0.329% [at 35.3 µM] (inactive)
21 | CCCCCCC(C)Nc1ccc(Nc2ccccc2)cc1 (centres undefined) | -0.621% (inactive)
22 | O=C(NS(=O)(=O)/C=C/c1cccs1)c1ccc(F)cc1Br | -0.307% (inactive)
23 | CCCc1ccc(OC)cc1 | 0.305% (inactive)
24 | Cc1ccc(-c2ncc(Cl)cc2-c2ccc(S(C)(=O)=O)cc2)cn1 | -0.087% [at 35.3 µM] (inactive)
25 | COC=O | -0.541% [at 6.97 µM] (inactive)
26 | CCCCCCCCCCO[C@@H]1O[C@H](CO)[C@@H](O)[C@H](O)[C@H]1O | -0.0019% (inactive)
27 | CCN1C=CN(C)C1C (centres undefined) | 0.083% (inactive)
28 | CN(C)CCOCCO | 7.59% (inactive)
29 | CCC1Nc2cc(Cl)c(S(N)(=O)=O)cc2S(=O)(=O)N1 (centres undefined) | -0.179% [at 35.3 µM] (inactive)
30 | CCCCOC(=O)CCCCC(=O)OCCCC | -0.175% (inactive)
31 | O=C1[C@@H]2[C@H]3CC[C@H](C3)[C@@H]2C(=O)N1CCCCN1CCN(c2ncccn2)CC1 | -0.308% [at 35.3 µM] (inactive)
32 | O=C(O)CNC(=O)c1ccccc1 | 0.0319% [at 35.3 µM] (inactive)
33 | COC1CCC=CO1 (centres undefined) | -0.151% (inactive)
34 | CCOCCn1c(N2CCCN(C)CC2)nc2ccccc21 | 0.818% [at 35.3 µM] (inactive)
35 | COCc1nnc(-c2ccc[n+]([O-])c2)n1-c1c(Cl)c(Cl)cc2[nH]c(=O)c(=O)[nH]c12 | -0.0452% (inactive)
36 | CN(C(=O)CN(CCO)CC(=O)N(C)C(C)(C)Cc1ccccc1)C(C)(C)Cc1ccccc1 | 2.59% [at 35.3 µM] (inactive)
37 | CN(C)c1ccc(C2(c3ccc(N(C)C)cc3)OC(=O)c3cc(N(C)C)ccc32)cc1 | -0.493% (inactive)

Test system: not listed separately
Assay: cAMP Responsive Elements (CRE) small molecule agonists, cell-based qHTS assay (AID 1963590)
Settings: CRE-bla HEK293T, beta-lactamase FRET ratio, 3 h; series mostly up to 92.4 µM; activation: at the top concentration
Outline: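 CRE-bla HEK 293T cells in DMEM with 10% dialyzed FBS, NEAA, pyruvate and 25 mM HEPES were plated 18 h at 37 C/5% CO2, then exposed to compounds in DMSO for 3 h before LiveBLAzer B/G FRET substrate addition.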

Row | SMILES | activation
38 | Oc1ccccc1F | -0.582% (inactive)
39 | NCCCN1CCOCC1 | -1.1% (inactive)
40 | CC(C)OC(=O)c1ccccc1C(=O)OC(C)C | -2.09% (inactive)
41 | CC1CC(OC(=O)C(O)c2ccccc2)CC(C)(C)N1C (centres undefined) | 0.116% [at 42.5 µM] (inactive)
42 | C=CC(=C)CCCC(C)(C)OC(C)=O | 0.142% (inactive)
43 | CC(=O)N[C@@H](CCC(=O)O)C(=O)O | 0.0083% [at 42.5 µM] (inactive)
44 | CCOc1ccc2nc(S(N)(=O)=O)sc2c1 | 0.0276% [at 42.5 µM] (inactive)
45 | O=C(O)c1ccc2cc(C(=O)O)ccc2c1 | -0.35% (inactive)
46 | OCCc1ccncc1 | -0.222% (inactive)
47 | CN1C(CSCC(F)(F)F)Nc2cc(Cl)c(S(N)(=O)=O)cc2S1(=O)=O (centres undefined) | 0.296% [at 42.5 µM] (inactive)
48 | O=c1cc(O)c(Cl)c[nH]1 | 0.319% [at 42.5 µM] (inactive)
49 | N#CCCNCCC#N | 0.165% (inactive)
50 | CN1CCC(=C2c3ccccc3CCc3cccnc32)CC1 | 1.58% [at 42.5 µM] (inactive)
51 | CCO[C@H](Cc1ccc(OCCc2ccc(OS(C)(=O)=O)cc2)cc1)C(=O)O | -1.56% [at 42.5 µM] (inactive)
52 | CC(CC=O)CCCC(C)(C)O (centres undefined) | -0.21% (inactive)
53 | COc1ccc(/C=N/NC(=O)c2ccncc2)cc1OC | 2.43% [at 42.5 µM] (inactive)
54 | C=CCOC(=O)COCCC(C)C | -1.94% (inactive)
55 | CCOc1ccccc1OCCN[C@H](C)Cc1ccc(OC)c(S(N)(=O)=O)c1 | -1.24% [at 42.5 µM] (inactive)
56 | O=C(NS(=O)(=O)/C=C/c1cccs1)c1ccc(F)cc1Br | -0.687% (inactive)
57 | CCCc1ccc(OC)cc1 | 0.792% (inactive)
58 | CCCCCCC#CC(=O)OC | -1.49% (inactive)
59 | CCCCCCCCCCO[C@@H]1O[C@H](CO)[C@@H](O)[C@H](O)[C@H]1O | 10.4% (inactive)
60 | CCN1C=CN(C)C1C (centres undefined) | -0.479% (inactive)
61 | CN(C)CCOCCO | 2.34% (inactive)
62 | CCC1Nc2cc(Cl)c(S(N)(=O)=O)cc2S(=O)(=O)N1 (centres undefined) | -0.212% [at 42.5 µM] (inactive)
63 | CCCCOC(=O)CCCCC(=O)OCCCC | -3.88% (inactive)
64 | O=C(O)CNC(=O)c1ccccc1 | -1.04% [at 42.5 µM] (inactive)
65 | CCOCCn1c(N2CCCN(C)CC2)nc2ccccc21 | -0.634% [at 42.5 µM] (inactive)
66 | CN(C)c1ccc(C2(c3ccc(N(C)C)cc3)OC(=O)c3cc(N(C)C)ccc32)cc1 | 5.94% (inactive)

Test system: not listed separately
Assay: cAMP Responsive Elements (CRE) small molecule antagonists, cell-based qHTS assay (AID 1963591; active = well fitted inhibition curve with a large enough effect in the signal ratio in the repeat runs, not every such curve was filed as active; the % refers to the signal ratio)
Settings: CRE-bla HEK293T, beta-lactamase FRET ratio; series mostly up to 92.4 µM; activity change, negative = inhibition: at the top concentration
Outline: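 CRE-bla HEK293T cells were plated 18 h at 37 °C/5% CO2, pinned with compound in DMSO, then stimulated with NKH477 at 0.25 uM final for 3 h. LiveBLAzer B/G FRET substrate was added and plates incubated 2 h at room temperature.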

Row | SMILES | activity change, negative = inhibition
67 | Oc1ccccc1F | -0.381% (inactive)
68 | NCCCN1CCOCC1 | -3.5% (inactive)
69 | CC(C)OC(=O)c1ccccc1C(=O)OC(C)C | -17.2% (inactive)
70 | CC1CC(OC(=O)C(O)c2ccccc2)CC(C)(C)N1C (centres undefined) | -6.32% [at 42.4 µM] (inactive)
71 | CC(=O)N[C@@H](CCC(=O)O)C(=O)O | 1.23% [at 42.4 µM] (inactive)
72 | CCOc1ccc2nc(S(N)(=O)=O)sc2c1 | 1.53% [at 42.4 µM] (inactive)
73 | O=C(O)c1ccc2cc(C(=O)O)ccc2c1 | 1.49% (inactive)
74 | OCCc1ccncc1 | 13.8% (inactive)
75 | CN1C(CSCC(F)(F)F)Nc2cc(Cl)c(S(N)(=O)=O)cc2S1(=O)=O (centres undefined) | 4.73% [at 42.4 µM] (inactive)
76 | O=c1cc(O)c(Cl)c[nH]1 | -4.43% [at 42.4 µM] (inactive)
77 | N#CCCNCCC#N | 2.15% (inactive)
78 | CCO[C@H](Cc1ccc(OCCc2ccc(OS(C)(=O)=O)cc2)cc1)C(=O)O | 12.4% [at 42.4 µM] (inactive)
79 | COc1ccc(/C=N/NC(=O)c2ccncc2)cc1OC | 4.08% [at 42.4 µM] (inactive)
80 | C=CCOC(=O)COCCC(C)C | -3.69% (inactive)
81 | CCOc1ccccc1OCCN[C@H](C)Cc1ccc(OC)c(S(N)(=O)=O)c1 | -0.263% [at 42.4 µM] (inactive)
82 | CCCc1ccc(OC)cc1 | 8.59% (inactive)
83 | CCCCCCC#CC(=O)OC | 1.47% (inactive)
84 | COC=O | 12.8% [at 8.39 µM] (inactive)
85 | CCCCCCCCCCO[C@@H]1O[C@H](CO)[C@@H](O)[C@H](O)[C@H]1O | -9.72% (inactive)
86 | CCN1C=CN(C)C1C (centres undefined) | -12.7% (inactive)
87 | CCC1Nc2cc(Cl)c(S(N)(=O)=O)cc2S(=O)(=O)N1 (centres undefined) | -3.2% [at 42.4 µM] (inactive)
88 | CCCCOC(=O)CCCCC(=O)OCCCC | -9.68% (inactive)
89 | O=C1[C@@H]2[C@H]3CC[C@H](C3)[C@@H]2C(=O)N1CCCCN1CCN(c2ncccn2)CC1 | 5.36% [at 42.4 µM] (inactive)
90 | O=C(O)CNC(=O)c1ccccc1 | -21.4% [at 42.4 µM] (inactive)
91 | COC1CCC=CO1 (centres undefined) | -3.99% (inactive)
92 | COCc1nnc(-c2ccc[n+]([O-])c2)n1-c1c(Cl)c(Cl)cc2[nH]c(=O)c(=O)[nH]c12 | 10.1% (inactive)
93 | CN(C(=O)CN(CCO)CC(=O)N(C)C(C)(C)Cc1ccccc1)C(C)(C)Cc1ccccc1 | 8.38% [at 42.4 µM] (inactive)
94 | CN(C)c1ccc(C2(c3ccc(N(C)C)cc3)OC(=O)c3cc(N(C)C)ccc32)cc1 | -0.172% (inactive)
